Reference: PubChem BioAssay (Tox21)
Results filed as inconclusive are left out. Calls of active or inactive are those of the source. Unless noted, calls follow the shape of the full dose curve.

How the values were obtained:
[1] = Nuclear factor erythroid 2-related factor 2/antioxidant responsive element (Nrf2/ARE) small molecule agonists: qHTS cell viability counter screen in human keratinocytes (AID 1919968; active = well fitted curve in the direction sought with a large enough effect in the repeat runs; an effect the other way counts as inactive or inconclusive; also: nearly all actives have a fitted effect of over 55% in size; also: potency is read from the fitted curve at half-maximal effect)
Outline: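 KeratinoSens cells (HaCaT keratinocytes stably carrying an ARE-luciferase reporter) were seeded at 1,500 cells/well and rested 5 h at 37 C/5% CO2. They were then exposed to compounds in DMSO for 23 h. Viability was read by CellTiter-Fluor fluorescence after 1 h.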

[2] = Nuclear factor erythroid 2-related factor 2/antioxidant responsive element (Nrf2/ARE) small molecule agonists: luciferase reporter gene qHTS assay in human keratinocytes (AID 1919969); also: nearly all actives have a fitted effect of over 35% in size; also: potency is read from the fitted curve at half-maximal effect
[3] = biological target: Gonadotropin-releasing hormone receptor (Homo sapiens) (UniProt P30968); assay: Human gonadotropin-releasing hormone receptor (GnRHR) small molecule agonists, calcium flux assay in GnRHR-HEK293 cells (AID 1920063); also: nearly all actives have a fitted effect of over 35% in size
Sequence of Gonadotropin-releasing hormone receptor (Homo sapiens) (P30968 whole entry, looked up): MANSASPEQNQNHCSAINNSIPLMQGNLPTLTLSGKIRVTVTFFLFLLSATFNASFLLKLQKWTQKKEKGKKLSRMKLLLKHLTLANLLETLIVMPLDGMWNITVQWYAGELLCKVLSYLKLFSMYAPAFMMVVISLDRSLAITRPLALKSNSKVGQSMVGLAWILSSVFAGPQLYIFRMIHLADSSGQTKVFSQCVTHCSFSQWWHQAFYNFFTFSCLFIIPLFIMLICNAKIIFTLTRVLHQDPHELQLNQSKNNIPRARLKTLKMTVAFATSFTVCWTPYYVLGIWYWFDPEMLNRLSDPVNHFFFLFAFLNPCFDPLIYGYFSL
Outline: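 HEK293 cells stably expressing human GnRHR were plated 18 h at 37 °C, loaded with calcium dye 1 h at 37 °C, then given compound in agonist mode; fluorescence (Ex/Em 480/540) read kinetically for 3 min at 1 s intervals.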

[4] = biological target: KiSS-1 receptor (Homo sapiens) (UniProt Q969F8); assay: Human kisspeptin (KISS1R) small molecule agonists, calcium flux assay in KISS1R-HEK293 cells (AID 1920064; active = well fitted curve in the direction sought with a large enough effect in the repeat runs; an effect the other way counts as inactive or inconclusive)
Sequence of KiSS-1 receptor (Homo sapiens) (Q969F8 whole entry, looked up): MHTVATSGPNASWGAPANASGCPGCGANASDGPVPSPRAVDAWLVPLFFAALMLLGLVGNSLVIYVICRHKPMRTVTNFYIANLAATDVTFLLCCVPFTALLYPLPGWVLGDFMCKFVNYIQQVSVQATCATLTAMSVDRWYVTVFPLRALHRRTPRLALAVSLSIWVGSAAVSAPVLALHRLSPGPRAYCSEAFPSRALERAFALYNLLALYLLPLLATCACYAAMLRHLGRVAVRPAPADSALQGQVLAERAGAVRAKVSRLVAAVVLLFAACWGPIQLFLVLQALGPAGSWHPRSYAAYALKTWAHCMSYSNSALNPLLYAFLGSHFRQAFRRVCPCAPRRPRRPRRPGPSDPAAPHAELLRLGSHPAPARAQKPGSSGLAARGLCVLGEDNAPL
Outline: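 HEK293 cells stably expressing human KISS1R were plated 18 h at 37 °C, loaded with calcium dye for 1 h at 37 °C, then given compound by pin tool. Fluorescence (Ex/Em 480/540) was read kinetically for 3 min.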

[5] = G protein-coupled receptor (GPCR) small molecule agonists, calcium flux assay: HEK293 wild type cell line counter screen (AID 1920065)
Outline: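 Cells were plated and cultured 18 h at 37 C/5% CO2, then loaded with calcium dye for 1 h at 37 C. Compounds in DMSO were pin-transferred in agonist mode, and fluorescence (Ex/Em 480/540) was read kinetically for 3 min at 1 s intervals.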

[6] = p53 small molecule agonists, cell-based qHTS assay with human liver microsomes (AID 1963577);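 also: p53 response element beta-lactamase reporter cells with liver microsomes plus NADPH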
Outline: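 Metabolically competent format: test substances, human liver microsomes and NADPH (both 0.5 mg/mL final) incubated with p53RE-bla cells 16 h at 37 C. Beta-lactamase reporter signal then quantified by fluorescence.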

[7] = p53 small molecule agonists, cell-based qHTS assay with rat liver microsomes (AID 1963578)
Outline: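 Each plate received p53RE-bla cells, then compound, then rat liver microsomes and NADPH (both 0.5 mg/mL final). Plates were held 16 h at 37 C, and beta-lactamase activity was detected with LiveBLAzer over 2 h.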

[8] = p53 small molecule agonists, cell-based qHTS assay with human liver microsomes: qHTS cell viability counter screen (AID 1963579); also: nearly all actives have a fitted effect of over 45% in size
Outline: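 Tox21 library compounds, delivered from DMSO stocks, were tested on p53RE-bla cells together with 0.5 mg/mL human liver microsomes and 0.5 mg/mL NADPH (final) over 16 h at 37 C; CellTiter-Glo luminescence served as the cytotoxicity measure.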

[9] = p53 small molecule agonists, cell-based qHTS assay with rat liver microsomes: qHTS cell viability counter screen (AID 1963580); also: nearly all actives have a fitted effect of over 45% in size
Outline: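 p53RE-bla HCT-116 cells (4,000/well) rested 5 h at 37 C, then given Tox21 compounds in DMSO with rat liver microsomes (0.5 mg/mL final) plus NADPH (0.5 mg/mL final) for 16 h at 37 C. Viability read by CellTiter-Glo luminescence after 30 min at room temperature.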

[10] = p53 small molecule agonists, cell-based qHTS assay: qHTS cell viability counter screen (AID 1963581); also: nearly all actives have a fitted effect of over 45% in size
Outline: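 p53RE-bla HCT-116 cells were exposed to compounds for 16 h at 37 C; after the beta-lactamase FRET read in the same wells, CellTiter-Glo was added and luminescence (intracellular ATP) read after 30 min at room temperature.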

[11] = biological target: 5-hydroxytryptamine receptor 2A (Homo sapiens) (UniProt P28223); assay: 5-hydroxytryptamine receptor 2A (HTR2A) small molecule antagonists, cell-based qHTS assay (AID 1963586); also: nearly all actives have a fitted effect of over 45% in size; also: potency is read from the fitted curve at half-maximal effect
Sequence of 5-hydroxytryptamine receptor 2A (Homo sapiens) (P28223 whole entry, looked up): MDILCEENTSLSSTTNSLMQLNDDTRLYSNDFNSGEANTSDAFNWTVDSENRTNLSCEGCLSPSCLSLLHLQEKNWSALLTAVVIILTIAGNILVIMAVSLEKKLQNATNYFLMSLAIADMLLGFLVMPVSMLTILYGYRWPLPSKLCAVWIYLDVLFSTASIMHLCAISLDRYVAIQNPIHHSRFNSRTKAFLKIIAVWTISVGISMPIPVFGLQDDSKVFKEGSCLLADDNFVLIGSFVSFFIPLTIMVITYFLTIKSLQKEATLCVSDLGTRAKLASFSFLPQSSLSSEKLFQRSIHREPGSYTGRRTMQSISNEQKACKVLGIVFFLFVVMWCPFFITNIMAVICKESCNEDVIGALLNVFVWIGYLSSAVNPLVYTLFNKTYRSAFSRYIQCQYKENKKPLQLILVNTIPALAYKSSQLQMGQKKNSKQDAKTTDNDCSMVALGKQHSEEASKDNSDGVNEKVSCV
Outline: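 Antagonist-mode intracellular calcium assay: DOI (4 nM) added after 5 min compound pre-incubation at room temperature to dye-loaded HTR2A-CHO cells. Fluorescence followed for 3 min, sampled every second.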

[12] = biological target: 5-hydroxytryptamine receptor 2A (Homo sapiens) (UniProt P28223); assay: 5-hydroxytryptamine receptor 2A (HTR2A) small molecule agonists, cell-based qHTS assay (AID 1963587); also: nearly all actives have a fitted effect of over 30% in size
Outline: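 HTR2A-CHO cells, plated 18 h at 37 C/5% CO2, dye-loaded 1 h at 37 C; compounds in DMSO added by pin tool (agonist mode). Intracellular calcium flux read as kinetic fluorescence on FDSS over 2 min at 1 s intervals.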

[13] = biological target: Muscarinic acetylcholine receptor M1 (Homo sapiens) (UniProt P11229); assay: Cholinergic receptor muscarinic 1 (CHRM1) small molecule antagonists, cell-based qHTS assay (AID 1963588); also: nearly all actives have a fitted effect of over 40% in size
Sequence of Muscarinic acetylcholine receptor M1 (Homo sapiens) (P11229 whole entry, looked up): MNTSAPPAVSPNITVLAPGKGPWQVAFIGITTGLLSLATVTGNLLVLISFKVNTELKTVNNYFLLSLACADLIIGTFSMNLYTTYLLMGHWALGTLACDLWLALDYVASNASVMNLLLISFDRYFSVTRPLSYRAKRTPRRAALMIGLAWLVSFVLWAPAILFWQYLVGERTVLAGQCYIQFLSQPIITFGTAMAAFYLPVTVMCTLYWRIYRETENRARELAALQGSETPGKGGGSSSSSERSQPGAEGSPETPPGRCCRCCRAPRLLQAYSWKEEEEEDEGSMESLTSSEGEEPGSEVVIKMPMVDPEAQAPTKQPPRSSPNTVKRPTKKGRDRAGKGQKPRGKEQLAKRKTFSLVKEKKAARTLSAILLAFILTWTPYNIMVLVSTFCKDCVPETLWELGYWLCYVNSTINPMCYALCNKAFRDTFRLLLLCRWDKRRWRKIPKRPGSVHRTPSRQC
Outline: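 CHRM1-CHO calcium-flux assay, antagonist mode. Cells were seeded 18 h, dye-loaded 1 h at 37 C and given compound for 5 min at RT, then acetylcholine was added at 50nM. FDSS fluorescence was read 3 min; 15 concentrations, three runs.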

[14] = biological target: Muscarinic acetylcholine receptor M1 (Homo sapiens) (UniProt P11229); assay: Cholinergic receptor muscarinic 1 (CHRM1) small molecule agonists, cell-based qHTS assay (AID 1963589); also: nearly all actives have a fitted effect of over 35% in size
Outline: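 CHO cells stably expressing human CHRM1, seeded 18 h at 37 C/5% CO2, dye-loaded 1 h at 37 C, then given compound in agonist mode; intracellular calcium fluorescence read kinetically at 1 s intervals. Fifteen concentrations, three independent runs.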

[15] = biological target: D(2) dopamine receptor (Homo sapiens) (UniProt P14416); assay: Dopamine D2 receptor (DRD2) small molecule agonists, cell-based qHTS assay (AID 1963594); also: nearly all actives have a fitted effect of over 35% in size
Sequence of D(2) dopamine receptor (Homo sapiens) (P14416 whole entry, looked up): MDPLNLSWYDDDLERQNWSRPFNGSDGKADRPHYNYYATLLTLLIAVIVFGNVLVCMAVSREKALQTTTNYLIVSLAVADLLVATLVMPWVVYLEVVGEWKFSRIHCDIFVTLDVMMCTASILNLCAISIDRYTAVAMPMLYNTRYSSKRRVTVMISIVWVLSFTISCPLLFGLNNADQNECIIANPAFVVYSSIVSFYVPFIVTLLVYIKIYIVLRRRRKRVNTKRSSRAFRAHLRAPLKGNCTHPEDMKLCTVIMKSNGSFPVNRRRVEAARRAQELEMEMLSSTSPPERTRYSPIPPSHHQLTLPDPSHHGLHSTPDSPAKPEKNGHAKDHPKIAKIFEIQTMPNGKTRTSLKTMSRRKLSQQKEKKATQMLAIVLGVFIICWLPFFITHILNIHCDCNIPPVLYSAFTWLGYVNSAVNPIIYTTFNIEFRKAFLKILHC
Outline: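 HEK293 cells stably expressing DRD2 were cultured 24 h at 37 C, then given Ro20-1724 (0.1 mM final) and compounds for 10 min at room temperature. NKH477 (200nM) was then added for 30 min. cAMP was read by HTRF.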

[16] = biological target: D(2) dopamine receptor (Homo sapiens) (UniProt P14416); assay: Dopamine D2 receptor (DRD2) small molecule antagonists, cell-based qHTS assay (AID 1963595; active = well fitted inhibition curve with a large enough effect in the signal ratio in the repeat runs, with a control signal flat; the % refers to the signal ratio)
Outline: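 Readout: HTRF cAMP, cAMP-d2 competing with cellular cAMP for anti-cAMP cryptate, read after 1 h. Cells: DRD2-HEK293. Conditions: 0.1 mM Ro20-1724, 12 nM quinpirole, 200 nM NKH477, 30 min RT.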

[17] = cAMP Responsive Elements (CRE) small molecule antagonists, cell-based qHTS assay (AID 1963591; active = well fitted inhibition curve with a large enough effect in the signal ratio in the repeat runs, not every such curve was filed as active; the % refers to the signal ratio)
Outline: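 CRE-bla HEK293T cells were plated 18 h at 37 °C/5% CO2, pinned with compound in DMSO, then stimulated with NKH477 at 0.25 uM final for 3 h. LiveBLAzer B/G FRET substrate was added and plates incubated 2 h at room temperature.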

[18] = biological target: Beta-2 adrenergic receptor (Homo sapiens) (UniProt P07550); assay: Adrenergic beta2 receptor (ADRB2) small molecule antagonists, cell-based qHTS assay (AID 1963592); also: series mostly up to about 92 µM; nearly all actives have a fitted effect of over 50% in size
Sequence of Beta-2 adrenergic receptor (Homo sapiens) (P07550 whole entry, looked up): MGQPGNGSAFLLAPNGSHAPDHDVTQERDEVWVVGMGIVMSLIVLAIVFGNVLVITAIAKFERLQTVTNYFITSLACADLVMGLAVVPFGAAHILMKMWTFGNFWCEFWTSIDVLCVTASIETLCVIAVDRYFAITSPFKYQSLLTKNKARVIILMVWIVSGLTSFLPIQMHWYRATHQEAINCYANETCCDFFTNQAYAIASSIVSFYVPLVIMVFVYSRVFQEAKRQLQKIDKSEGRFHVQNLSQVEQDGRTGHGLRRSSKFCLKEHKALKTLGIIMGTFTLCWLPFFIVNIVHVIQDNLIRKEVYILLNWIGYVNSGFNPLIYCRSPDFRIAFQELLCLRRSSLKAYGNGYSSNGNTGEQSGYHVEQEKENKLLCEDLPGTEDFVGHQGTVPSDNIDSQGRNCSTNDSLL
Outline: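 Cells (CHO, stable ADRB2 overexpression) incubated 18-20hr at 37C; compounds added from DMSO; agonist mix (1nM isoproterenol, 100uM IBMX, 25uM Ro-20-1724) added; 0.5hr RT; d2-cAMP and anti-cAMP-cryptate added; 1hr RT; 665/615 nm read.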

[19] = cAMP Responsive Elements (CRE) small molecule agonists, cell-based qHTS assay (AID 1963590)
Outline: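 CRE-bla HEK 293T cells in DMEM with 10% dialyzed FBS, NEAA, pyruvate and 25 mM HEPES were plated 18 h at 37 C/5% CO2, then exposed to compounds in DMSO for 3 h before LiveBLAzer B/G FRET substrate addition.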

[20] = biological target: Beta-2 adrenergic receptor (Homo sapiens) (UniProt P07550); assay: Adrenergic beta2 receptor (ADRB2) small molecule agonists, cell-based qHTS assay (AID 1963593);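 also: CHO cells stably overexpressing human ADRB2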
Outline: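 CHO cells stably over-expressing ADRB2 were plated overnight at 37C, then dosed with compounds plus a stimulation mix containing 100uM IBMX and 25uM Ro-20-1724 for 0.5hr at room temperature. cAMP was measured by HTRF competition, 1hr.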

Measured: Potency

CCCCc1nc2cccnc2n1Cc1ccc(-c2ccccc2-c2nnn[nH]2)cc1
inactive: [1] | [2] | [3] | [4] | [5] | [6] | [7] | [8] | [9] | [10] | [11] | [12] | [13] | [14] | [15] | [16]

O=C(CCCCCCCCc1cccnc1)N1CCC(C=C(c2ccccc2)c2ccccc2)CC1
inactive: [2] | [3] | [4] | [5] | [6] | [7] | [8] | [9] | [10] | [11] | [12] | [14] | [17] | [18] | [15] | [16]
active: [1] 15.4 µM

Nc1ccc(Oc2cccc(Oc3ccc(N)cc3)c2)cc1
active: [11] 0.84 µM
inactive: [1] | [2] | [3] | [4] | [5] | [6] | [7] | [8] | [9] | [10] | [14] | [19] | [17] | [18] | [15] | [16]

Oc1ccc(-c2ccc(O)cc2)cc1
active: [2] 30.8 µM
inactive: [1] | [3] | [4] | [5] | [6] | [7] | [8] | [9] | [10] | [11] | [12] | [13] | [14] | [17] | [18] | [15] | [16]

CCOC(=O)C1=NN(c2ccc(Cl)cc2Cl)C(C)(C(=O)OCC)C1 (configuration not stated)
inactive: [1] | [2] | [3] | [4] | [5] | [6] | [7] | [8] | [9] | [10] | [11] | [12] | [14] | [17] | [18] | [15] | [16]

NC(=O)N(O)[C@@H]1C=C[C@H](Oc2cccc(Oc3ccc(F)cc3)c2)C1
active: [2] 61.1 µM
inactive: [1] | [3] | [4] | [5] | [6] | [7] | [8] | [9] | [10] | [11] | [12] | [13] | [18] | [16]

CCCCCCc1ccc(N)cc1
active: [2] 27.3 µM
inactive: [1] | [3] | [4] | [5] | [6] | [7] | [8] | [9] | [10] | [11] | [12] | [13] | [18] | [20] | [15] | [16]
